Sampled rows, rich in hits. Any-hit rate of the full collection: about 6.5%.
Vaccinia Venus = qHTS for Stage-Specific Inhibitors of Vaccinia Orthopoxvirus: Venus Reporter Primary qHTS. Vaccinia virus Venus reporter expression, fluorescence. Potency, µM (top dose mostly 36.5 µM), most hits filed as inhibitors. 0.46% of 330,000 active. AID 720580, 2013; calls by dose curve; tested in A549 cells; note: nearly all actives have a fitted effect of over 30% in size
HCMV inh = qHTS Assay for inhibitors of the human cytomegalovirus (HCMV); 4.5% of 410,000 active; HFF cells, HCMV-luciferase reporter, 72 h; stronger effect = lower value; activity change, negative = inhibition, % at 57.5 µM; in the data active = activity change below about -60%; inconclusive = no clear call, values can overlap the other calls; inactive = above about -39%
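Two-dose cell screen: HFF monolayers treated with compounds and infected with luciferase-expressing HCMV at 1 PFU/cell, 72 h at 37C, then lysed for luciferase measurement.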
VACV mCherry inh = qHTS for Stage-Specific Inhibitors of Vaccinia Orthopoxvirus: mCherry Reporter Primary qHTS; Vaccinia virus mCherry reporter infection, fluorescence; AID 720579, 2013; Potency, µM (series often up to 36.5 µM), hits mostly inhibitors; 0.63% of 310,000 active; calls by dose curve; tested in A549 cells; note: nearly all actives have a fitted effect of over 35% in size
MARV entry inh = qHTS for inhibitors of binding or entry into cells for Marburg Virus | 1.8% of 300,000 active | AID 540276, 2011 | Marburg virus pseudotyped entry inhibition, cell reporter | Potency, µM (top dose mostly 37.8 µM), usual class: inhibitors; calls by dose curve; tested in HEK293 cells
FMDV antiviral = High Throughput Screening for Foot and Mouth Disease Virus Antivirals. Potency, µM (highest dose often 57.9 µM), usual class: inhibitors. FMDV antiviral cell-based qHTS. AID 1159524, 2015. 1.2% of 410,000 active; calls by dose curve; tested in HEK293T cells; note: read-out not given here; nearly all actives have a fitted effect of over 45% in size
LASV entry inh = qHTS for Inhibitors of binding or entry into cells for Lassa Virus; AID 540256, 2011; Lassa virus pseudotype entry inhibition, cell reporter; 1.2% of 300,000 active; Potency, µM (highest dose often 37.9 µM), actives largely listed as inhibitors; calls by dose curve; tested in HEK293 cells; note: nearly all actives have a fitted effect of over 50% in size
Numbers stand for hits; i = inactive; ? = inconclusive; nt = no result shown; ! = a repeat was not active.

SMILES	Vaccinia Venus	HCMV inh	VACV mCherry inh	MARV entry inh	FMDV antiviral	LASV entry inh
COc1cccc(-c2cn3c(n2)sc2cc(C(=O)NCc4ccccc4F)ccc23)c1	i	nt	i	nt	i	i
COc1ccc(C(c2c(C)[nH]n(-c3ccccc3)c2=O)c2c(C)[nH]n(-c3ccccc3)c2=O)cc1OC	i	i	i	i	i	i
COCCNC(=O)C(=O)Nc1ccc2c(c1)N(S(=O)(=O)c1cccs1)CCC2	?	i	i	?	i	1.8µM
Cc1ccccc1CN1N=C(/C=C/c2ccccc2)CCC1=O	i	i	i	i	?	7.94µM
O=C(Cn1c(=O)n(CC2CS2)c2ccccc21)N1CCCCCC1 (stereo unspecified)	i	-69.9	i	i	i	i
C#CCN(C[C@@H]1[C@@H](OC(=O)Nc2cccs2)[C@@H](OC(=O)Nc2cccs2)C[C@H](C(=O)OC)[C@@H]1C(=O)OC)S(=O)(=O)c1ccc(C)cc1	nt	i	nt	nt	nt	nt
S=c1nc[nH]c2c1sc1nc(-c3ccccc3)c3c(c12)CCCC3	?	?	14.1µM	nt	i	nt
C/C(=N\NC(=O)C(c1ccccc1)c1ccccc1)c1ccc(O)cc1	nt	i	nt	nt	i	nt
COc1ccc(OC)c(C(=O)N2CCc3c(cnc(C)c3CNS(=O)(=O)N(C)C)C2)c1	i	nt	i	nt	i	nt
COc1ccc(C(=O)NCc2c(C)nn(Cc3ccccc3)c2C)cc1S(=O)(=O)N1CCOCC1	nt	-100.6	nt	nt	i	nt
CC(=O)Nc1ccc(NC(=O)c2c(C)nn(Cc3ccccc3)c2Cl)cc1	i	i	?	?	i	i
Cc1ccn2c(C(=O)c3ccc(Cl)cc3)cnc2c1	i	i	i	?	i	18µM
COc1ccc(-n2nnnc2C2CCN(S(=O)(=O)c3ccc(C(C)(C)C)cc3)CC2)cc1	i	i	i	i	i	i
CCCC(=O)NC(c1ccc2c(c1)OCO2)c1cc(Cl)c2cccnc2c1O (stereo unspecified)	?	nt	12.6µM	?	i	?
CCCC(=O)NC(c1ccco1)c1cc(Cl)c2cccnc2c1O (stereo unspecified)	?	-98.1	?	?	i	?
CN(C)c1ccc(-c2nc3ccccn3c2/N=C/c2ccc(Br)cc2)cc1	i	?	i	?	13µM	7.1µM
Cc1ccc(S(=O)(=O)N(CC(=O)N/N=C/c2cccc(C)c2)c2cccc3cccnc23)cc1	i	?	nt	?	i	?
COc1ccc(NC(=O)C(CC(C)C)NC(=O)C2CCCCC2)c(OC)c1 (stereo unspecified)	i	?	i	i	316µM!	i
Cc1ccccc1-c1noc(-c2cccnc2N2CCN(c3ccccc3)CC2)n1	i	i	i	i	i	i
COc1ccc(C2CC(=O)N(Cc3ccc(F)cc3)c3ccccc3S2)cc1 (stereo unspecified)	i	?	i	i	?	nt
Cc1ccc2nc(-c3ccc(NC(=S)NC4CC(C)(C)NC(C)(C)C4)cc3)sc2c1	i	-102.0	i	?	i	?
Nc1cccc(O)c1	i	i	i	nt	i	nt
CC(C)CCNC(=O)/C=C/c1ccc(Br)cc1	i	?	i	?	i	1.58µM
COC(=O)NC(CC(C)=O)c1ccccc1 (stereo unspecified)	nt	nt	nt	i	nt	nt
COP(=O)(OC)c1ccc(NCc2cc(O)ccc2O)cc1	i	?	i	4.5µM	i	i
SMILES	Vaccinia Venus	HCMV inh	VACV mCherry inh	MARV entry inh	FMDV antiviral	LASV entry inh
CN(C)c1ccc(NC(=O)CSC2=Nc3ccccc3C3=NC(CC(=O)NCc4ccccc4)C(=O)N23)cc1 (stereo unspecified)	i	i	i	nt	i	i
COc1cc(CN2CCC3(CC2)c2ccccc2[C@@H](NC(=O)c2ccccc2OC)[C@@H]3O)ccc1F	i	nt	i	nt	?	nt
O=c1[nH]c2ccccc2n1C1CCN(C(c2cccs2)c2nnnn2Cc2ccccc2)CC1 (stereo unspecified)	?	-96	i	nt	i	nt
Cc1ccc(CNC(=O)CCc2cn(Cc3ccc(C)cc3)c3ccccc23)cc1	i	i	i	nt	i	i
C[C@@H]1C=CCCO[C@]12C(=O)Nc1ccccc12	nt	nt	nt	i	nt	nt
CC(C)CNC(=O)C(=O)Nc1ccc2c(c1)N(S(=O)(=O)c1cccs1)CCC2	i	i	i	3.2µM	i	?
CCOC(=O)Cn1nc(N2CCN(c3ccc(F)cc3)CC2)ccc1=O	i	i	i	i	i	i
Cc1ccc(/C=C2\CCC(C3CCCC3)C2=O)cc1 (stereo unspecified)	i	?	i	?	i	i
COc1cc2ccc(C(C)=NNC(N)=S)cc2cc1OC	?	i	6.31µM	nt	i	nt
N#Cc1c(Nc2ccccc2)[n+]([O-])c2ccc(Cl)cc2[n+]1[O-]	?	?	i	?	i	3.2µM
COCc1ccc(CN2CCOc3ccc(C4=Cc5ccccc5C4)cc3C2)o1	i	nt	i	nt	i	nt
CCc1ccc(NC(=O)COCc2cc(-c3ccc(F)cc3)on2)cc1	i	i	i	i	i	i
Cc1ccc(CNC(=O)c2sc3nc(C)cc(C)c3c2-n2cccc2)cc1	i	i	i	i	i	i
CCOC(=O)c1sc(N(Cc2ccccc2)C(=O)COC(=O)c2ccccc2O)nc1C	i	i	i	?	i	i
Cc1ccc(NC(=O)c2cc(Cl)ccc2[N+](=O)[O-])cc1C	i	-73.4	?	i	i	i
O=C(O)c1cccc2nc3ccccc3nc12	i	-62.5	?	nt	i	nt
CC(C)CC1NC(=S)N(Cc2ccccc2)C1=O (stereo unspecified)	nt	-100.1	nt	?	i	i
Cc1ccc(NC(=O)NNC(=O)CSC2CCc3ccccc32)c(C)c1 (stereo unspecified)	nt	i	nt	nt	nt	nt
C/C(=N\NC(=O)C(c1ccccc1)c1ccccc1)c1ccccn1	?	-99	?	?	?	?
CC(C)OC(=O)c1ccc(NC(=O)c2ccccc2)cc1	i	i	i	?	i	?
CC(=O)O[C@H]1[C@H]2O[C@]23[C@@H]2CC[C@]4(O)C[C@@H](O)CC[C@]4(C)C2CC[C@]3(C)[C@H]1c1ccc(=O)oc1 (stereo partly specified)	0.032µM	nt	32µM	nt	?	nt
Cc1noc(Cn2c(=O)c3cc4c(cc3n(CC(=O)Nc3cccc(Cl)c3)c2=O)OCO4)n1	i	i	i	nt	?	i
C/C(=N\NC(=O)c1cccc(Br)c1)c1ccccn1	?	-103	?	4.5µM	i	?
CCOC(=O)c1sc(NC(=O)CSc2n[nH]c(C)n2)nc1C	i	?	i	?	i	?
COc1ccc(CCN2C(=O)CS/C2=N\NC(=O)c2ccc(C(C)(C)C)cc2)cc1OC	i	i	i	i	32µM	i
SMILES	Vaccinia Venus	HCMV inh	VACV mCherry inh	MARV entry inh	FMDV antiviral	LASV entry inh
COc1cc(C2CC(=O)N(Cc3ccc(F)cc3)c3ccccc3S2)cc(OC)c1OC (stereo unspecified)	i	-82	i	?	14µM	nt
CCOC(=O)C1CCN(Cc2cnc(Oc3ccc(OC)cc3)s2)CC1	nt	i	nt	i	i	1.5µM
C=CC[C@@H]1C=C[C@@H](Oc2ccc(OC)cc2)[C@H](CO)O1	nt	nt	nt	i	nt	nt
CCNC(=O)c1ccc2nc(-c3ccccc3)c(-c3ccccc3)nc2c1	i	nt	i	nt	nt	nt
COc1cc(=O)n2c(c1C(=O)N(C)Cc1nonc1C)CCN(Cc1cccc(Cl)c1)CC2	i	nt	i	nt	i	nt
O=C1C(Cc2ccccc2)NC(=S)N1Cc1ccccc1 (stereo unspecified)	nt	i	nt	nt	i	nt
O=C(COc1ccccc1)NNc1nc2c(F)cc(F)cc2s1	nt	i	nt	nt	i	nt

From PubChem BioAssay
